PubChem BioAssay AID1159580 (chemical genetic matrix, 2015)
“And” between values parts separate entries of the source, which are not always exact repeats. Identical values can stand only once. Screen size: about 5,500 compounds; about 2,000 (36%) were called active. Inconclusive results (about 18%) are left out. Rule as the data show it: active = normalized growth mostly below about 0.91 (no sharp cut-off); inconclusive = no clear call, values can overlap the other calls; inactive = mostly above about 0.92. The list shows a part of the results.

Assay: chemical genetic growth profiling, strain panel (AID 1159580);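 also: tested at 20 µM; growth read once vehicle control cultures reached saturation at 30 °C; 1 = growth at the plate median or of vehicle wells; lower values mean less growth of the strain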
Conditions: S. cerevisiae deletion strains, growth OD

Measured: normalized growth

NCCCN
inactive: locus YAL021C, strain ccr4, active compounds read low 1.02 | locus YAL026C, strain drs2, active compounds read low 0.984 | locus YAL030W, strain snc1, active compounds read low 0.989 | locus YBL061C, strain skt5, active compounds read low 0.989 | locus YBR009C, strain hhf1, active compounds read low 0.988 | locus YBR021W, strain FUR4, active compounds read low 0.996 | locus YBR023C, strain chs3, active compounds read low 0.982 | locus YBR171W, strain sec66, active compounds read low 0.957 | locus YBR229C, strain ROT2, active compounds read low 0.99 | locus YBR231C, strain swc5, active compounds read low 0.984 | locus YBR279W, strain paf1, active compounds read low 1 | locus YCL011C, strain gbp2, active compounds read low 0.973 | locus YCL016C, strain dcc1, active compounds read low 1 | locus YCL029C, strain bik1, active compounds read low 0.984 | locus YCL061C, strain MRC1, active compounds read low 1.01 | locus YCL069W, strain vba3, active compounds read low 0.973 | locus YCR088W, strain abp1, active compounds read low 0.982 | locus YDL005C, strain med2, active compounds read low 0.977 | locus YDL035C, strain GPR1, active compounds read low 1.03 | locus YDL040C, strain nat1, active compounds read low 0.986 | locus YDL074C, strain BRE1, active compounds read low 1.01 | locus YDL101C, strain DUN1, active compounds read low 0.994 | locus YDL185W, strain tfp1, active compounds read low 0.983 | locus YDL192W, strain arf1, active compounds read low 0.998 | locus YDR001C, strain nth1, active compounds read low 0.99 | locus YDR069C, strain doa4, active compounds read low 0.987 | locus YDR101C, strain arx1, active compounds read low 0.976 | locus YDR137W, strain rgp1, active compounds read low 1.02 | locus YDR159W, strain sac3, active compounds read low 0.961 | locus YDR162C, strain NBP2, active compounds read low 1.01 | locus YDR195W, strain ref2 0.981 | locus YDR297W, strain sur2, active compounds read low 0.996 | locus YDR318W, strain mcm21, active compounds read low 1.01 | locus YDR334W, strain swr1, active compounds read low 0.962 | locus YDR335W, strain msn5, active compounds read low 0.987 | locus YDR388W, active compounds read low 0.993 | locus YDR392W, strain spt3, active compounds read low 0.964 | locus YDR502C, strain sam2, active compounds read low 0.997 | locus YEL003W, strain gim4, active compounds read low 0.976 | locus YEL037C, strain rad23, active compounds read low 0.98 | locus YEL061C, strain CIN8 (second series), active compounds read low 0.965 | locus YEL061C, strain CIN8, active compounds read low 0.997 | locus YER015W, strain faa2, active compounds read low 0.992 | locus YER016W, strain bim1, active compounds read low 0.989 | locus YER110C, active compounds read low 0.979 | locus YER111C, strain swi4, active compounds read low 0.964 | locus YER155C, strain BEM2 (second series), active compounds read low 0.966 | locus YER155C, strain BEM2, active compounds read low 0.982 | locus YER167W, strain BCK2, active compounds read low 0.989 | locus YFR010W, strain ubp6, active compounds read low 0.958 | locus YGL078C, strain dbp3, active compounds read low 0.999 | locus YGL086W, strain mad1, active compounds read low 0.983 | locus YGL167C, strain pmr1, active compounds read low 0.983 | locus YGL173C, strain kem1, active compounds read low 0.972 | locus YGL227W, strain vid30, active compounds read low 0.986 | locus YGL240W, strain doc1, active compounds read low 0.979 | locus YGL248W, strain PDE1, active compounds read low 1.01 | locus YGL253W, strain hxk2, active compounds read low 0.968 | locus YGR078C, strain PAC10, active compounds read low 1 | locus YGR135W, strain pre9, active compounds read low 1.01 | locus YGR252W, strain gcn5, active compounds read low 1.08 | locus YHR013C, strain ard1, active compounds read low 0.972 | locus YHR027C, strain rpn1, active compounds read low 1.01 | locus YHR030C, strain SLT2, active compounds read low 0.997 and 0.973 | locus YHR079C, strain IRE1 (second series), active compounds read low 0.994 | locus YHR079C, strain IRE1, active compounds read low 0.976 | locus YHR094C, strain hxt1, active compounds read low 0.979 | locus YHR129C, strain ARP1, active compounds read low 1 | locus YHR142W, strain chs7, active compounds read low 0.976 | locus YHR200W, strain rpn10, active compounds read low 0.993 | locus YIL066C, strain RNR3, active compounds read low 0.995 | locus YIL073C, strain SPO22, active compounds read low 1.06 | locus YIL125W, strain kgd1, active compounds read low 0.991 | locus YIR030C, strain dcg1, active compounds read low 0.992 | locus YJL092W, strain hpr5, active compounds read low 0.969 | locus YJL095W, strain BCK1 (second series), active compounds read low 0.984 | locus YJL095W, strain BCK1, active compounds read low 1.05 and 1.04 | locus YJL115W, strain asf1, active compounds read low 0.956 | locus YJL129C, strain trk1, active compounds read low 0.995 | locus YJL134W, strain LCB3, active compounds read low 1 | locus YJL154C, strain vps35, active compounds read low 0.981 | locus YJL164C, strain tpk1, active compounds read low 1.01 | locus YJL166W, strain qcr8, active compounds read low 0.989 | locus YJL168C, strain set2, active compounds read low 0.983 | locus YJL187C, strain SWE1 (second series), active compounds read low 1.01 | locus YJL187C, strain SWE1, active compounds read low 1 | locus YJR043C, strain POL32, active compounds read low 1.03
